The compounds below were run against T1, Serine/threonine-protein kinase ULK2 (Homo sapiens) (UniProt Q8IYT8). Conditions: at 1 µM.
T1 sequence (whole entry): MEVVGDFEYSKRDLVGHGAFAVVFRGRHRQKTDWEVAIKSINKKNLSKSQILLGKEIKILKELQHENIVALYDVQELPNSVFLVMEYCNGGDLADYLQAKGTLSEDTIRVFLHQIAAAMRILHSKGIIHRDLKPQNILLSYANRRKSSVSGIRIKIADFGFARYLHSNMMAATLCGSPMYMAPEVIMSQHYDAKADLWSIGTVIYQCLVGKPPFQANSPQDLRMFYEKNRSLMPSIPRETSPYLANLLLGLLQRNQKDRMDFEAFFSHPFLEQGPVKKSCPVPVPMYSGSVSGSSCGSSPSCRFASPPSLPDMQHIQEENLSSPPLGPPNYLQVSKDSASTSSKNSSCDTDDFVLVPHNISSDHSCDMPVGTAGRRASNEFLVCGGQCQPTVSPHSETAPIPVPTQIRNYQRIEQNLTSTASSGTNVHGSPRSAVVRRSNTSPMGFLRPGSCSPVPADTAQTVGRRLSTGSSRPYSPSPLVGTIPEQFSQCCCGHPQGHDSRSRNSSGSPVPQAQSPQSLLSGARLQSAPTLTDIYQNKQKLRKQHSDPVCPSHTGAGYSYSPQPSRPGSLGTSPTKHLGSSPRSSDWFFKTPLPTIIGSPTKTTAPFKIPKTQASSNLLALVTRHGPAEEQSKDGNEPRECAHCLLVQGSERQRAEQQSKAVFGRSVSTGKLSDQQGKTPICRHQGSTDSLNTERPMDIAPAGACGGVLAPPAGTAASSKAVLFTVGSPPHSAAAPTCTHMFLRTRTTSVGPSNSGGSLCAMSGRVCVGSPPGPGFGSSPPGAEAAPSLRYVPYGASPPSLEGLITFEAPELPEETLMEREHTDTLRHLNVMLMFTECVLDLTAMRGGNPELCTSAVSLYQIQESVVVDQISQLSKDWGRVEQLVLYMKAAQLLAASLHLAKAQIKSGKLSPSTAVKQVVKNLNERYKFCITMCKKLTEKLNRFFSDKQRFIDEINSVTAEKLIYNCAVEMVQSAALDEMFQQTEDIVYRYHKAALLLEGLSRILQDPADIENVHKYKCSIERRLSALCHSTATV

Row | Compound | residual activity [%]
1 | O=C1c2ccccc2-c2nc3nnnn3nc21 | 110
2 | O=[N+]([O-])/C=C/c1ccc2c(c1)OCO2 | 102
3 | O=C1Nc2ccc3ncsc3c2/C1=C/c1c[nH]cn1 | 37
4 | CN[C@@H]1C[C@H]2O[C@@](C)([C@@H]1OC)n1c3ccccc3c3c4c(c5c6ccccc6n2c5c31)C(=O)NC4 | 2
5 | c1cc(-c2cnn3cc(-c4ccc(OCCN5CCCCC5)cc4)cnc23)ccn1 | 50
6 | O=c1[nH]c2ccccc2n1C1CCN(Cc2ccc(-c3nc4cc5[nH]cnc5cc4nc3-c3ccccc3)cc2)CC1 | 108
7 | COc1cc2ncnc(Nc3ccc(OCc4ccccc4)cc3)c2cc1OC | 102
8 | CC(C)[C@H](CO)Nc1nc(Nc2cccc(Cl)c2)c2ncn(C(C)C)c2n1 | 83
9 | CCc1nc(-c2ccc(OC)cc2)[nH]c1-c1ccncc1 | 115
10 | CCn1cnc2c(Nc3cccc(Cl)c3)nc(N[C@@H]3CCCC[C@@H]3N)nc21 | 54
11 | COC(=O)[C@@]1(O)C[C@H]2O[C@]1(C)n1c3ccccc3c3c4c(c5c6ccccc6n2c5c31)C(=O)NC4 | 7
12 | C[S+]([O-])c1ccc(-c2nc(-c3ccc(F)cc3)c(-c3ccncc3)[nH]2)cc1 (stereo not given) | 120
13 | CC(C)(C)c1cc(C=C(C#N)C#N)cc(Br)c1O | 113
14 | COc1ccc2c(c1)/C(=C/c1cnc[nH]1)C(=O)N2 | 81

These compounds were tested against T1, Serine/threonine-protein kinase ULK2 (Homo sapiens). Conditions: at 10 µM.

Row | Compound | residual activity [%]
15 | COc1ccc2c(c[n+](C)c3c4cc5c(cc4ccc23)OCO5)c1OC | 94
16 | O=C1c2ccccc2-c2nc3nnnn3nc21 | 103
17 | O=[N+]([O-])/C=C/c1ccc2c(c1)OCO2 | 92
18 | O=C1Nc2ccc3ncsc3c2/C1=C/c1c[nH]cn1 | 6
19 | CN[C@@H]1C[C@H]2O[C@@](C)([C@@H]1OC)n1c3ccccc3c3c4c(c5c6ccccc6n2c5c31)C(=O)NC4 | 0
20 | c1cc(-c2cnn3cc(-c4ccc(OCCN5CCCCC5)cc4)cnc23)ccn1 | 17
21 | O=c1[nH]c2ccccc2n1C1CCN(Cc2ccc(-c3nc4cc5[nH]cnc5cc4nc3-c3ccccc3)cc2)CC1 | 106
22 | COc1cc2ncnc(Nc3ccc(OCc4ccccc4)cc3)c2cc1OC | 93
23 | CC(C)[C@H](CO)Nc1nc(Nc2cccc(Cl)c2)c2ncn(C(C)C)c2n1 | 39
24 | CCc1nc(-c2ccc(OC)cc2)[nH]c1-c1ccncc1 | 105
25 | CCn1cnc2c(Nc3cccc(Cl)c3)nc(N[C@@H]3CCCC[C@@H]3N)nc21 | 15
26 | COC(=O)[C@@]1(O)C[C@H]2O[C@]1(C)n1c3ccccc3c3c4c(c5c6ccccc6n2c5c31)C(=O)NC4 | 0
27 | C[S+]([O-])c1ccc(-c2nc(-c3ccc(F)cc3)c(-c3ccncc3)[nH]2)cc1 (stereo not given) | 101
28 | CC(C)(C)c1cc(C=C(C#N)C#N)cc(Br)c1O | 112
29 | COc1ccc2c(c1)/C(=C/c1cnc[nH]1)C(=O)N2 | 23
30 | COc1cc(OC)c(/C=C2\C(=O)Nc3ccccc32)c(OC)c1 | 99

Source: ChEMBL document CHEMBL2218924, “A broad activity screen in support of a chemogenomic map for kinase signalling research and drug discovery” (Biochem J, 2013)
